# Laboratory results from PubChem BioAssay AID720518 (National Center for Advancing Translational Sciences (NCATS), 2013).
# Records with an inconclusive call do not appear. Entries that show only a call come without a potency. Calls of active or inactive are those of the source. Calls come from the whole dose curve.
# Assay: qHTS for Inhibitors of Cell Surface uPA Generation: Wild-type Protective Antigen (WT-PrAg) Counterscreen for Cherry-picked Compounds
# Settings: cells, WT protective antigen toxicity counterscreen; series mostly up to 115 µM
# Potency is the fitted concentration of half-maximal effect.
row,Structure (SMILES),Potency
1,CC1CC(C)(C)Nc2ccc(N=O)cc21 (stereo not given),inactive
2,Cc1ncc(CN2CCCC(C(=O)c3cccc(OC(C)C)c3)C2)s1 (stereo not given),inactive
3,CCC1(C)NC(=O)N(CC(=O)Nc2sc3c(c2C(N)=O)CCC3)C1=O (stereo not given),inactive
4,O=C(CSc1nncs1)NC(=O)NCc1ccco1,inactive
5,O=C(COC(=O)C1CC2C=CC1C2)NCc1ccccc1Cl (stereo not given),inactive
6,Cc1[nH]c2ccccc2c1C(=O)C(C)OC(=O)c1ccccc1NCCO (stereo not given),inactive
7,CCc1ccccc1NC(=O)CN(C)C(=O)CSc1nnc(Nc2cccc(C)c2C)s1,inactive
8,O=C(COc1ccccc1F)NCC(c1ccc(F)cc1)N1CCOCC1 (stereo not given),inactive
9,CC1=CC(C)(C)N2C(=O)C3(NCCc4c3[nH]c3ccccc43)c3cc(C)cc1c32 (stereo not given),2330 nM (active)
10,CC1CCCCN1C(=O)CSc1nc2ncccc2[nH]1 (stereo not given),inactive
11,O=C(CSc1ccc([N+](=O)[O-])cn1)Nc1nccs1,inactive
12,CSc1nc(N)nc2c1ncn2CC(=O)NCC1CCCO1 (stereo not given),inactive
13,CCC(NC(=S)NCc1ccc(F)cc1)c1ccccc1 (stereo not given),inactive
14,Cc1ccc(NC(=O)CC2OC(=O)c3ccccc32)cc1S(=O)(=O)N1CCOCC1 (stereo not given),inactive
15,COc1cccc(NC(=O)c2nnn(CC(=O)Nc3cc(C)cc(C)c3)c2N)c1,inactive
16,CCOC(=O)C(CC)n1cnc2c(nnn2-c2ccccc2)c1=O (stereo not given),inactive
17,CC1(C)CC2(CC(c3ccccc3)Oc3cc(O)ccc32)NC(=S)N1 (stereo not given),inactive
18,CS(=O)(=O)N1CCC(C(=O)Nc2ccccc2)CC1,inactive
19,Cc1ccc(C)c(S(=O)(=O)Nc2ccccc2C(=O)Nc2cc(C)on2)c1,inactive
20,CCc1nccn1CCC(=O)N1CCc2c([nH]c3ccccc23)C1CC(C)C (stereo not given),inactive

row,Structure (SMILES),Potency
1,Cc1cc(C(=O)NP(=O)(N2CCOCC2)N2CCOCC2)c(C)n1C1CC1,inactive
2,CCOC(=O)[C@H]1[C@H]2COc3ccc(Br)cc3[C@@H]2N2C(=O)c3c(C)cc(C)cc3NC(=O)[C@@]12C,inactive
3,O=C(CNC(=O)N1CC(=O)Nc2ccccc21)Nc1cc(Cl)ccc1Cl,inactive
4,COCCn1nnnc1C(C(C)C)N1CCCC(C)C1 (stereo not given),inactive
5,CC(C)(C)C(=O)NCCc1nc2ccccc2n1CC(=O)c1ccc(Cl)cc1,inactive
6,Cn1c(SCC(=O)NCCc2ccccc2)ncc(C(=O)Nc2ccc(F)cc2)c1=O,inactive
7,O=C(O)COc1ccccc1/C=N/NC(=O)CNC(=O)c1ccco1,inactive
8,O=C(C[C@@H]1C/C=C\C[C@H](Cc2ccc(F)cc2)C(=O)OC[C@H]2CCCN2C1=O)N[C@H](CO)Cc1ccccc1,inactive
9,COCCN(C(=O)CSc1nnc(-c2ccncc2)n1C)c1c(N)n(CC(C)C)c(=O)[nH]c1=O,inactive
10,O=C(Nc1ccc(Cl)cc1)Nc1nnc(-c2ccncc2)s1,inactive
11,COc1ccc(N2CCN(C(=O)COc3ccc4c(C)c(C)c(=O)oc4c3C)CC2)cc1,inactive
12,O=C(NNC(=O)c1ncc(Cl)c(Cl)c1Cl)c1ccc(F)cc1,inactive
13,Cc1cc(-c2ccccc2)nc(N/N=C/c2ccc(N(C)C)cc2)n1,inactive
14,CC(C)(C)n1ncc2c(=O)n(Cc3ccc(Cl)cc3)cnc21,inactive
15,C[C@H](CO)N1C[C@H](C)[C@H](CN(C)S(=O)(=O)c2cn(C)cn2)Oc2ccc(NC(=O)Nc3ccc(C(F)(F)F)cc3)cc2CC1=O,inactive
16,O=C(O)c1ccccc1/C=N/NC(=S)NC1CCCCC1,inactive
17,CN(c1ccccc1)S(=O)(=O)c1ccc(C(=O)Nc2nnc(C3CC3)o2)cc1,inactive
18,Cc1nn(CC(=O)OCC(=O)NC(C)c2ccccc2)c(C)c1[N+](=O)[O-] (stereo not given),inactive
19,CC1(C)Oc2ccc3ccc(=O)oc3c2[C@@H](O)[C@H]1O,inactive
20,O=c1[nH]c2ccccc2cc1CN(CC1CCCO1)S(=O)(=O)c1ccccc1 (stereo not given),inactive
